GPR151 ag = activators of human GPR151, primary screen, cell-based, PathHunter beta-arrestin, luminescence; PathHunter beta-arrestin GPR151 cells; hit rate 1% among 650,000; activation, % at 11.2 µM; G-protein coupled receptor 151 (Homo sapiens), Q8TDV0; in the data active = activation above about 4.9%
Target sequence (Q8TDV0 whole entry, looked up): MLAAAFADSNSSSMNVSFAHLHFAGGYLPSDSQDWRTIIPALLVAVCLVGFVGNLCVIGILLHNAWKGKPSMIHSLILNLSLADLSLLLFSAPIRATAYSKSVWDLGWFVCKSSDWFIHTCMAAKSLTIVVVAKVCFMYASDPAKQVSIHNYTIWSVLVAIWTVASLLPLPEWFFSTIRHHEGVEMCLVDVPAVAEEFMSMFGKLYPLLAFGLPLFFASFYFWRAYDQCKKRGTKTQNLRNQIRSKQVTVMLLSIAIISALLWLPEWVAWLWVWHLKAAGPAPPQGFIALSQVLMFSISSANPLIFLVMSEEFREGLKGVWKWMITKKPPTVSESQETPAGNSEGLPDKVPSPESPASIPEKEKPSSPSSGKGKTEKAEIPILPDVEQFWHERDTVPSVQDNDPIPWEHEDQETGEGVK
FBW7 activator = FBW7 E3 ligase activators, primary screen, biochemical, AlphaScreen, human. F-box/WD repeat-containing protein 7 (Homo sapiens), Q969H0. AlphaScreen FBW7–phospho-cyclin E peptide binding, activator screen. normalized activity (activation), % at 26.1 µM. hit rate 0.13% among 650,000; in the data active = normalized activity above about 1.9%;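 also: purified mutant Fbw7 with reduced substrate affinity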
MITF primary = MITF inhibitors, primary screen, biochemical, AlphaScreen, human. Microphthalmia-associated transcription factor (Homo sapiens), O75030. AlphaScreen MITF homodimerization, bead proximity signal. inhibition, % at 2.6 µM. hit rate 0.91% among 650,000. AID 1259374, 2018; in the data active = inhibition above about 50%
TEAD-YAP inh = TEAD-YAP interaction inhibition, primary screen, TEAD-YAP interaction inhibitor project, luminescence, HEK-TIYL cells; inhibition, % at 9.12 µM; hit rate 1.4% among 640,000; TEAD-Gal4/YAP UAS-luciferase luminescence; in the data active = inhibition above about 32%
Hits are given with their value; i = inactive. In the library only some 3.4% were active in any assay of this set; here they are far more common.

SMILES | GPR151 ag | FBW7 activator | MITF primary | TEAD-YAP inh
Cc1ccc(-c2nc3ccccc3[nH]2)cc1NC(=O)c1ccc([N+](=O)[O-])cc1 | i | i | i | i
COc1ccc(C2C=C(c3ccc(F)cc3)Nc3ncnn32)cc1OC (stereo not drawn) | i | i | i | i
c1cc(CNc2ccc3ncc(-c4ccc5c(c4)OCO5)n3n2)ccn1 | i | i | i | 50
CCOC(=O)c1ccc(Nc2cc(C)nc3c(C)cc(C)cc23)cc1 | i | i | i | 46.5
COc1ccc(C(=O)COC(=O)c2ccc(Cl)cc2N)cc1 | i | i | i | i
Cc1nc2ccccn2c1C(=O)NCc1ccccc1 | i | i | i | i
c1cc(Nc2ccnc(Nc3ccc(N4CCOCC4)cc3)n2)c2ccncc2c1 | i | 2.6 | i | i
COc1ccc(C2=NN(S(=O)(=O)c3ccc(C)cc3)C(c3ccccc3)C2)cc1 (stereo not drawn) | i | i | i | i
Nc1nc(C2CC2)c(Sc2sc(N)nc2C2CC2)s1 | i | i | i | 35
CCCc1ccc(OCC(=O)Nc2nccs2)cc1 | i | i | i | 81
Cc1cc2nc(-c3cccc(N)c3C)oc2cc1C | i | i | i | 89
O=C(Nc1ccc(Cl)cn1)c1ccccc1Cl | i | i | i | i
Cc1ccc(N2C(=O)/C(=C/c3ccco3)C(=O)NC2=S)cc1 | i | i | i | i
CN=c1scc(-c2ccccc2F)n1/N=C/c1ccccc1 | i | i | i | 99
Cc1cc(Cl)ccc1NC(=O)C(=O)N/N=C/c1ccc([N+](=O)[O-])cc1 | i | i | i | i
COc1ccc(CCn2c(=S)[nH]c3cc(OC)c(OC)cc3c2=O)cc1 | i | i | i | i
CC(C)(C)C(=O)CSc1nc2sc3c(c2c(=O)n1-c1ccccc1)CCC(C(C)(C)C)C3 (stereo not drawn) | i | i | i | i
Oc1ccc(CCNc2nc(Nc3ccccn3)nc3c2ncn3-c2ccsc2)cc1 | i | i | i | 46
CCOc1ccccc1NC(=O)C1=C(C)NC(=S)NC1c1ccccc1Cl (stereo not drawn) | i | i | i | i
O=C(N/N=C/c1ccc([N+](=O)[O-])cc1)c1n[nH]c2c1CCC2 | i | i | i | 53.8
Cc1ccc(-n2c(SCC(=O)NCc3ccco3)nc3n[nH]c(C)c3c2=N)cc1C | i | i | i | 56.1
c1ccc(-n2cnc3c(NCc4nc5ccccc5[nH]4)nc(N4CCN(Cc5ccc6c(c5)OCO6)CC4)nc32)cc1 | i | i | i | 71.0
COc1ccc2oc(C(Cl)(Cl)Cl)cc(=O)c2c1 | i | i | i | 50
CCN1CCN(c2ncn(-c3ccc(Nc4nccc(-c5cc(C#N)cc(N6CCOCC6)c5)n4)cc3)n2)CC1 | i | i | i | i
CC(O)CNC(=O)/C(=C/c1ccc[nH]1)NC(=O)c1ccco1 (stereo not drawn) | i | i | i | i
SMILES | GPR151 ag | FBW7 activator | MITF primary | TEAD-YAP inh
CCN1CCN(S(=O)(=O)c2ccc(C)cc2)CC1 | i | i | i | i
O=C(Nc1ccc(Br)cc1)c1ccc(F)c(S(=O)(=O)N2CCCc3ccccc32)c1 | i | i | i | 46.2
COc1cccc(/C=N/NC(=O)CSc2cc(C)nc3ccc(C)cc23)c1O | i | i | i | 43.6
O=C(O)CCN1C(=O)/C(=C/c2ccc([N+](=O)[O-])o2)SC1=S | i | i | 56 | i
CCCC(=O)Nc1ccccc1-c1nc2cc3ccccc3cc2[nH]c1=O | i | i | i | 55
O=C(O)CCCN1C(=O)/C(=C\c2ccccn2)SC1=S | i | i | i | 87
C=CCn1c(-c2ccccc2)cnc1SCC(=O)Nc1ccccc1 | i | i | i | i
COc1ccccc1NC(=O)N1CCC(c2nc3ccc(Cl)cc3[nH]2)CC1 | i | i | i | 80
O=C(N/N=C/c1ccc(O)cc1O)c1ccc(Br)cc1 | i | i | i | 42.2
c1ccc2c(OCCN3CCCCC3)cccc2c1 | i | i | i | i
COCCCn1c(=O)[nH]c2nc(-c3ccncc3)cnc21 | i | i | i | i

Source: PubChem BioAssay
